Our source for the composite z-score, z-score and composite Z-score values is PubChem BioAssay.

Test [1] deals with Human papillomavirus type 1a protein E7 (residues 44-93). Put plainly: small molecules binding HPV E7 44-93 – biochemical, small-molecule microarray, residues 44-93, 635 nm fluorescence, primary screen (AID 1108).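 Also: E7 fragment applied at 1 µg/mL in TBST for 1 h at 4 C; score combines spot fluorescence with its signal to noise ratio.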 Particulars: fluorescence 635 nm, higher = more signal.
Test [2] can be described thus: hepatitis C replication reporter changes, two-sided – Huh7 cells, luciferase reporter, HCV replication inhibitor project, primary screen (AID 1109).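 Also: huh7 hepatoma cells harbouring a luciferase neomycin HCV replicon reporter; luciferase luminescence as measure of HCV replicon replication; test concentration not given here.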 Particulars: Huh7 HCV replicon luciferase reporter, 48 h; higher = more signal. On the technique in general: A reporter such as luciferase makes a cellular process visible.
In test [3] the target is Left-right determination factor 2 (Homo sapiens) (UniProt O00292). The experiment in a line: small molecules binding LEFTY2 protein – biochemical, small-molecule microarray, 635 nm fluorescence scan, primary screen (AID 1110). Particulars: higher = more signal.
Sequence of Left-right determination factor 2 (Homo sapiens) (O00292 whole entry, looked up): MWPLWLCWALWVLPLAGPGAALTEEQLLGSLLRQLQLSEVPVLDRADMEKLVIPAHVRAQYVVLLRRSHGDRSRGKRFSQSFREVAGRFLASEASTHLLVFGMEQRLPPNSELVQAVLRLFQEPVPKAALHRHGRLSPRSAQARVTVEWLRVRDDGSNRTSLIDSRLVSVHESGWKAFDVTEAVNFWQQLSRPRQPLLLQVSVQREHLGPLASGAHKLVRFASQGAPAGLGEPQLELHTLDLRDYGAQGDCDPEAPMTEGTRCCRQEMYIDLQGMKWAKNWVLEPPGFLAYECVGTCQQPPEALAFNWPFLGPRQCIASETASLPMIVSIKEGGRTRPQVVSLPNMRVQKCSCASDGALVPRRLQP
For test [4], the target named is Calmodulin-1 (Homo sapiens) (UniProt P0DP23). The experiment in a line: small molecules binding calmodulin-1 with EGTA – biochemical, small-molecule microarray, Cy5-labelled CALM1, profiling panel (AID 1111).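 Also: labelled calmodulin applied in Tris saline Tween buffer holding calcium plus EGTA and DTT.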 The note with it: Cy5-CALM1 binding fluorescence, higher = more signal.
Test [5] shares this target. Put plainly: small molecules binding Ca-loaded calmodulin-1 – biochemical, small-molecule microarray, Cy5-labelled CALM1, plus calcium, artefact control for SMM control-protein annotation, profiling panel (AID 1112).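 Also: score merges spot fluorescence with signal to noise from triplicate slides.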 Particulars: Cy5-CALM1 binding fluorescence, higher = more signal.
Test [6] is described as follows: probe aWnt5a binding to arrayed compounds – biochemical, biotinylated probe, 635/667 nm fluorescence, primary screen (AID 1113).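 Also: score merges 667 nm fluorescence intensity with signal-to-noise per printed feature.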 Particulars: small-molecule microarray, higher = more signal.
Test [7] is described as follows: probe aShh binding to arrayed compounds – biochemical, biotinylated probe, 635/667 nm fluorescence, primary screen (AID 1114).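 Also: probe is biotin-labelled aShh protein from a stem cell growth factor screen; measures binding of labelled protein to compounds printed on the slide; score merges feature fluorescence at 667 nm with signal-to-noise.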 The note with it: small-molecule microarray, higher = more signal.
The nature of test [8]: probe aNog binding to arrayed compounds – biochemical, biotinylated probe, 635/667 nm fluorescence, primary screen (AID 1115).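 Also: probe is biotinylated aNog protein used at 0.15 µg/mL for 1 h at 4 C; z-score combines 667 nm fluorescence of each spot with its signal to noise.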 The note with it: small-molecule microarray, higher = more signal.
Test [9] addresses Torsin-1A-interacting protein 1 (Homo sapiens) (UniProt Q5JTV8). Put plainly: compound microarray binding of lysate hLAP1 – cell lysate, small-molecule microarray, COS7 lysate, 635/667 nm fluorescence, primary screen (AID 1116). The note with it: 635 nm fluorescence, higher = more signal.
The target in test [10] is Alpha-bungarotoxin (Bungarus multicinctus) (UniProt P60615). Put plainly: compounds binding labelled alpha-BTX control protein – biochemical, small-molecule microarray, Alexa647 label, 635/667 nm fluorescence, artefact control for SMM control protein annotation, profiling panel (AID 1117). The note with it: alpha-BTX-A647 binding fluorescence, higher = more signal.
Sequence of Alpha-bungarotoxin (Bungarus multicinctus) (P60615 whole entry, looked up): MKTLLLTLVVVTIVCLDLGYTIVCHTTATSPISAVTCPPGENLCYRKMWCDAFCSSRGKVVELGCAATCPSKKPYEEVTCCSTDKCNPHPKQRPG
Another test deals with Albumin (Bos taurus) (UniProt P02769). The experiment in a line: compounds binding labelled BSA control protein – biochemical, small-molecule microarray, Alexa647 label, 635/667 nm fluorescence, artefact control for SMM control protein annotation, profiling panel (AID 1118).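 Also: score merges 667 nm emission intensity and signal-to-noise per printed compound spot.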 The note with it: BSA-A647 binding, fluorescence 635 nm, higher = more signal.
Sequence of Albumin (Bos taurus) (P02769 whole entry, looked up): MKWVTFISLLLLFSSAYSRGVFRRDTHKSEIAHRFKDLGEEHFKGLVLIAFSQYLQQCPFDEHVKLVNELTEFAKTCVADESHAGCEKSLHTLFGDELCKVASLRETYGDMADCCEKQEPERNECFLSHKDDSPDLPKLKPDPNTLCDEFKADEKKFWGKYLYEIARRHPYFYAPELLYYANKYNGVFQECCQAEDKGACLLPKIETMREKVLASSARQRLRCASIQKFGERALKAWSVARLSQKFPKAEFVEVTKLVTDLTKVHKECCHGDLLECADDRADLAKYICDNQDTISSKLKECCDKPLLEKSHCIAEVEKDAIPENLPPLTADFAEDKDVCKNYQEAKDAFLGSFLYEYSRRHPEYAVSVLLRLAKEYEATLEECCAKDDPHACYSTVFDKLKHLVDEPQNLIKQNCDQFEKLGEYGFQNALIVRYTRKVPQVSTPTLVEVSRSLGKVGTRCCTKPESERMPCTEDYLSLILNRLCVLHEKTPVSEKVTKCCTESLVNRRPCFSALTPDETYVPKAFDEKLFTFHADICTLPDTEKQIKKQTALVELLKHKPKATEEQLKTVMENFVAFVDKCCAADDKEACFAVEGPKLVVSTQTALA
Test [11] is described as follows: probe aXIP binding to arrayed compounds – biochemical, NeuroSMM set, 635/667 nm fluorescence, primary screen (AID 1119).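 Also: probe is the protein aXip251-270 applied at 1 µg/mL to compound-printed slides; binding of probe to printed compounds measured as 667 nm fluorescence plus signal to noise.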 Particulars: small-molecule microarray, higher = more signal, called active from +8 up or from −8 down.
Test [12] can be described thus: probe aNOTCH3 binding on compound microarray – biochemical, small-molecule microarray, 635/667 nm fluorescence, primary screen (AID 1120).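 Also: probe is a biotin-tagged antibody raised against NOTCH3 rather than NOTCH3 protein; score merges spot fluorescence near 667 nm with spot signal to noise.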 Particulars: higher = more signal.
Test [13] can be described thus: probe aNOTCH2 binding on compound microarray – biochemical, small-molecule microarray, 635/667 nm fluorescence, primary screen (AID 1121).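 Also: score merges feature fluorescence read at 667 nm with its signal to noise.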 Particulars: higher = more signal.
In test [14] the target is Carbonic anhydrase 2 (Homo sapiens) (UniProt P00918). The experiment in a line: compounds binding carbonic anhydrase 2 – biochemical, small-molecule microarray, Alexa647-labelled CAII, profiling panel (AID 1122). The note with it: CAII-A647 binding fluorescence, higher = more signal.
Test [15] in a line: COS7 lysate on small-molecule microarray, probe aHis, 635 nm (AID 1123).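 Also: z-score combines 667nm fluorescence intensity with signal-to-noise per printed compound spot.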 The note with it: COS7 cell lysate, fluorescence, higher = more signal.
Test [16] is described as follows: probe aLAP1 signal on lysate-treated microarray – cell lysate, small-molecule microarray, COS7 lysate, primary screen (AID 1124).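 Also: lysate comes from COS7 cells expressing LAP1 and is applied at 0.3 µg/mL; score merges spot fluorescence near 667 nm with signal-to-noise over triplicate slides.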 Particulars: probe aLAP1, fluorescence, higher = more signal.
The test system of another test is Sam68 (KHDRBS1). The experiment in a line: compounds binding KHDRBS1 protein – biochemical, small-molecule microarray, 635 nm fluorescence, primary screen (AID 1125).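 Also: score merges 667 nm channel intensity with signal to noise over triplicate slides.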 The note with it: higher = more signal.
Test [17] concerns Chordin-like protein 2 (CHRDL2). Put plainly: compounds binding chordin-like 2 – biochemical, small-molecule microarray, 635 nm fluorescence, primary screen (AID 1126).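 Also: printed compound slides probed with Chrdl2 protein at 4 µg/mL for 1 h at 4 C; score merges 667 nm emission intensity with signal to noise over three replicate slides.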 Particulars: fluorescence 635 nm, higher = more signal.
The target in test [18] is Concanavalin-A (Canavalia ensiformis) (UniProt P02866). The experiment in a line: compounds binding concanavalin A lectin – biochemical, small-molecule microarray, Alexa647 label, 635 nm, artefact control for SMM control protein annotation, primary screen (AID 1127).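 Also: z combines 667 nm emission intensity with signal-to-noise across three replicate slides.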 Particulars: ConA-A647 binding fluorescence, higher = more signal.
Sequence of Concanavalin-A (Canavalia ensiformis) (P02866 whole entry, looked up): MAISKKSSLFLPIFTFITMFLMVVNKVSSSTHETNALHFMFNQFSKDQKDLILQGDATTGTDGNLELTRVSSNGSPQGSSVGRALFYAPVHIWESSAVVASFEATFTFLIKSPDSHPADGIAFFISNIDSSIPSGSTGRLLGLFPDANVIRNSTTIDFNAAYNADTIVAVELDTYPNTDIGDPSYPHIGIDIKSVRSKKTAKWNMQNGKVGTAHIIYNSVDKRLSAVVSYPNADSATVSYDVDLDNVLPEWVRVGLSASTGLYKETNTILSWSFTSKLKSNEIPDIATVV

The source made the active and inactive calls.

Sequence of Torsin-1A-interacting protein 1 (Homo sapiens) (Q5JTV8 whole entry, looked up): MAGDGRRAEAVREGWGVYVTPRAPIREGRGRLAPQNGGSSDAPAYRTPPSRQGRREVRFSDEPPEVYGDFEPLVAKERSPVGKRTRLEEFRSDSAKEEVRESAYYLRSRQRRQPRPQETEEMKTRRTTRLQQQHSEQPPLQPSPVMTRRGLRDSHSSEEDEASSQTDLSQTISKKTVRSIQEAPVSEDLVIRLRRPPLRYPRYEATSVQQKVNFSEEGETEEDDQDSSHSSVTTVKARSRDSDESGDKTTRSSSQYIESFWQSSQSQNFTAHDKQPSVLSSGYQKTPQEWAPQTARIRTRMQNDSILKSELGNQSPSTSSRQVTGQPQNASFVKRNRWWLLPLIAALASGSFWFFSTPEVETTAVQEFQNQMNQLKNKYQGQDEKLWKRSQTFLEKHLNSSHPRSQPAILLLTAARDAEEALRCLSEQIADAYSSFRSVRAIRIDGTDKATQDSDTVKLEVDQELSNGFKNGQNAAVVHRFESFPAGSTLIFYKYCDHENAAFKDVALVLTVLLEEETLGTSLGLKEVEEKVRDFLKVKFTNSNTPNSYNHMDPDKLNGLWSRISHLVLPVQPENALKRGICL

With `N#Cc1ccc(NN2C(C(O)c3ccccc3)C=CC3C(=O)N(c4ccccc4)C(=O)C32)cc1` (stereo not given), the composite z-score in [1] was 0.117; in [3], -0.135; in test [4], -0.0722; in [5], -0.162; in [6], 0.0797; in [7], -0.102. Also, the composite z-score in [8] was 0.642; in test [9] it was -0.113; in [10], 0.153; with Albumin (Bos taurus), 0.801; in test [12], 0.222; in test [13], 0.0288. Further, the composite z-score was 0.809 in test [14]; 1.97 in test [15]; 0.191 in test [16]; 0.0437 in the test with Sam68 (KHDRBS1); -0.605 in test [17]; -0.0029 in test [18]. The compound further showed a z-score in [2] of 0.335. Further, the composite Z-score in test [11] was 0.151 (inactive).

As for `COCCOC(=O)N1C(=O)[C@@]2(c3cc(C#Cc4ccc(OC)cc4)ccc31)[C@H](C(N)=O)[C@H]1C(=O)O[C@H](c3ccccc3)[C@H](c3ccccc3)N1[C@@H]2c1ccc(OCCO)cc1`, the composite z-score is 1.42 in test [1]; 0.746 in test [3]; 0.894 in [4]; -0.454 in test [5]; -0.0512 in test [6]; -0.12 in test [7]. Besides, the composite z-score is 0.492 in test [8]; 1.09 in [9]; 1.5 in test [10]; -0.884 in the test with Albumin (Bos taurus); 0.43 in test [12]; -0.0984 in test [13]. Besides, the composite z-score turned out to be 0.332 in [14]; 1.79 in test [15]; 0.52 in test [16]; 1.3 in the test with Sam68 (KHDRBS1); 0.714 in test [17]; 0.921 in [18]. Besides, the z-score in test [2] is -2.25. In addition, the composite Z-score in [11] is 0.393 (inactive).

As to `COc1ccc(C#Cc2ccc3c(c2)[C@]2(C(=O)N3)[C@H](C(N)=O)[C@H]3C(=O)O[C@H](c4ccccc4)[C@H](c4ccccc4)N3[C@@H]2c2ccc(O)cc2)cc1`, the composite z-score is 1.48 in [1]; 0.422 in [3]; 0.539 in [4]; 0.686 in [5]; -0.12 in [6]; -0.0904 in test [7]. Besides, the composite z-score in test [8] was -0.215; in test [9], 1.09; in [10] it was 1.05; in the test with Albumin (Bos taurus), 0.49; in test [12], -0.0947; in test [13], -0.148. Moreover, the composite z-score is 0.414 in [14]; 2.27 in [15]; 0.211 in test [16]; 0.902 with Sam68 (KHDRBS1); -0.0806 in [17]; 0.985 in test [18]. The z-score in test [2] is -2.51. In addition, the composite Z-score in test [11] is 0.312 (inactive).

For the compound `O=C1NC(=O)C2C1C=CC(C(O)c1ccc3c(c1)OCO3)N2Nc1ccc(Cl)cc1Cl` (stereo not given), the composite z-score in test [1] was -0.85; in [3] it was -0.0483; in test [4] it was 1.43; in test [5], 0.527; in test [6], -0.0846; in test [7], -0.232. For the same compound, the composite z-score in test [8] was 0.265; in test [9], 1.73; in test [10], 0.114; with Albumin (Bos taurus), 0.817; in test [12] it was 0.144; in [13], -0.063. Also, the composite z-score in test [14] was found to be 0.566; in test [15] it was 3.03; in test [16], 1.19; with Sam68 (KHDRBS1), 0.355; in [17] it was 0.26; in [18], 0.148. Moreover, in [2], the z-score is -0.795. Further, the composite Z-score in [11] is 0.549 (inactive).

Consider `CCCCC(O)C1C=CC2C(=O)N(Cc3ccccc3)C(=O)C2N1n1cnnc1` (stereo not given), for which the composite z-score in test [1] is 1.13; in test [3] it was 0.23; in test [4] it was 0.0285; in test [5] it was -0.163; in test [6], -0.0087; in [7], 0.13. Moreover, the composite z-score in [8] is -0.0351; in [9], 0.208; in test [10], 0.274; in the test with Albumin (Bos taurus), -0.0045; in [12], 0.0039; in [13], -0.101. For the same compound, the composite z-score in test [14] is 0.644; in test [15] it was 1.4; in test [16], 0.0713; in the test on Sam68 (KHDRBS1), 1.01; in [17] it was -0.0652; in test [18], 0.216. Moreover, the z-score in test [2] was -1.09. Moreover, the composite Z-score in test [11] was 0.406 (inactive).
